# From PubChem BioAssay
# A number with no mark means an inactive call. Active and inactive are the calls of the source.
# Test: S. cerevisiae RM11-1a growth modifiers, primary screen, strain RM11-1a, OD600, basal, 24 h (AID 1177);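 also: cultures grown under basal conditions with no added stressor; test concentration not given here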
# Settings: OD600, 24 h, higher = more signal, called active from +8 up or from −8 down
row,SMILES,z-score
1,CN(C)C(=O)[C@@]1(CCS(=O)(=O)c2ccccc2)N=C(c2ccc(OCCCO)cc2)O[C@H]1c1ccccc1CN=[N+]=[N-],-0.791
2,Cc1ccc(S[C@]2(C(=O)NCc3ccccc3)CC(=O)N(C3Cc4ccccc4C3)[C@@H]2c2ccc(CO)cc2I)cc1,-2.63
3,C=C(C)[C@@H]1CC=C(C(O)C2C=CC3C(=O)N(C4CCCCC4)C(=O)C3N2Nc2ccc(OC)cc2)CC1 (stereo partly specified),0.0587
4,CC(C)(C)N1CC=CC23O[C@@H]4C=CCCOC(=O)C4[C@H]2C(=O)N(CCCO)[C@@H]3C1=O (stereo partly specified),0.605
5,CN(C)C(=O)[C@]1(Cc2ccccc2N=[N+]=[N-])N=C(c2ccc(OCCCO)cc2)O[C@@H]1c1ccccc1CN=[N+]=[N-],-0.495
6,COC(=O)[C@@]1(Cc2ccc(OC)cc2)[C@H]2c3cc(C(=O)N4CCCC4)n(Cc4ccc(C)o4)c3C[C@H]2CN1C(=O)c1ccccc1,-1.57
7,[N-]=[N+]=NCc1ccccc1C[C@]1(C(=O)NCCN2CCOCC2)N=C(c2ccc(OCCCO)cc2)O[C@H]1c1ccccc1,-0.65
8,CCCCCCC#C[Si](O[C@H](c1ccccc1)c1cn(Cc2cccc(Cl)c2)nn1)(C(C)C)C(C)C,0.738
9,COCCOC(=O)N1C(=O)[C@@]2(c3cc(C#CC4(O)CCCCCC4)ccc31)[C@H](C(=O)N1CCN(c3ncccn3)CC1)[C@H]1C(=O)O[C@H](c3ccccc3)[C@H](c3ccccc3)N1[C@@H]2c1ccc(O)cc1,2.1
10,COc1ccc(C(=O)Nc2ccc3c(c2)[C@]2(O[C@@H](CCO)[C@H]([Si](C)(C)c4ccc(OC)cc4)[C@H]2C)C(=O)N3Cc2ccccc2)cc1,2.47
11,COc1ccc([Si](C)(C)[C@@H]2[C@@H](CCO)O[C@]3(C(=O)N(Cc4ccccc4)c4ccc(N5CCCCC5=O)cc43)[C@H]2C)cc1,3.49
12,C#CCNS(=O)(=O)N(C)C,0.648
13,COCCCNC(=O)[C@]1(CCS(=O)(=O)c2ccccc2)N=C(c2ccc(OCCCO)cc2)O[C@@H]1c1ccccc1,-0.588
14,CC(=O)NCCCC[C@@H]1NC(=O)[C@@H]2C[C@H](C(=O)NCCCC[N+](C)(C)C)[C@H](c3cccc(OCCO)c3)N2C1=O,0.954
15,CCCC[C@@H](O)C1=C(COc2ccccc2)Cn2c(=O)n(-c3ccccc3)c(=O)n2[C@H]1CO,-3.57
16,C=CCOC(=O)[C@H]1[C@@H]2C(=O)O[C@@H](c3ccccc3)[C@@H](c3ccccc3)N2[C@@H](c2ccc(OCCOC(=O)[C@H]3C[C@H]4C(=O)N[C@@H](CCCCN(C)C)C(=O)N4[C@H]3c3ccc(O)cc3)cc2)[C@]12C(=O)Nc1ccccc12,0.719
17,C=CCNC(=O)[C@H]1[C@@H]2C(=O)O[C@@H](c3ccccc3)[C@@H](c3ccccc3)N2[C@@H](c2ccc(OCCO)cc2)[C@]12C(=O)N(C(=O)OCCOC)c1ccc(C#CC3=CCCCC3)cc12,1.45
18,COC(=O)[C@@]1(Cc2ccccc2)[C@H]2c3cc(C(=O)N4CCCC4)n(Cc4ccc(OC(F)(F)F)cc4)c3C[C@H]2CN1C(=O)c1ccccc1,1.85

row,SMILES,z-score
1,COc1ccc([Si](C)(C)[C@H]2[C@H](CCn3cc(CCO)nn3)O[C@@]3(C(=O)N(Cc4cccc(N5C(=O)c6cccc7cccc5c67)c4)c4ccccc43)[C@@H]2C)cc1,2.16
2,COC(=O)[C@@]1(Cc2ccc(F)cc2)[C@H]2c3cc(C(=O)N4CCCC4)n(Cc4ccccc4)c3C[C@H]2CN1C(=O)c1ccccc1,0.669
3,CCC[C@@H]1C[C@@]1(CCC)[C@@H](NC(=O)c1ccco1)c1ccc(Cl)cc1,0.288
4,C[C@@]1([C@@H](NC(=O)c2cccs2)c2ccc(-c3ccccc3)cc2)C[C@H]1C1CCCCC1,0.548
5,O=C1O[C@H](c2ccccc2)[C@H](c2ccccc2)N2[C@H]1[C@@H](C(=O)N1CCN(c3ncccn3)CC1)[C@]1(C(=O)Nc3ccc(C#CCCO)cc31)[C@H]2c1ccccc1OCCO,1.91
6,C=C(COC)C(=O)CC[C@H](OC(=O)c1ccccc1-c1ccccc1C(=O)O)c1ccc(CO)o1,0.89
7,COCC(=C=CC[C@@H](O)c1ccccc1OCCO)C[C@@H](O)c1ccccn1,-0.572
8,COC(=O)C(CC#Cc1ccc2c(c1)[C@]1(C(=O)N2)[C@H](c2ccc(OCCO)cc2)N2[C@H](c3ccccc3)[C@H](c3ccccc3)OC(=O)[C@H]2[C@@H]1C(=O)O)C(=O)OC,1.48
9,COCCCNC(=O)[C@]1(Cc2ccccc2CN=[N+]=[N-])N=C(c2ccc(OCCCO)cc2)O[C@@H]1c1ccccc1CN=[N+]=[N-],-0.605
10,C=C(C(=O)CC[C@H](OC(=O)c1cccnc1)c1ccc(OCCO)cc1)C(C)C,0.899
11,CC(C)CNC(=O)[C@@]1(C)c2ccccc2C(=O)N(Cc2ccccc2)[C@H]1c1ccc(CO)cc1,-1.07
12,CC(C)(C)OC(=O)CC[C@]1(C(=O)O)COC(c2ccc(OCCCO)cc2)=N1,0.433
13,COc1ccc([Si](C)(C)[C@@H]2[C@@H](CC(=O)N(CCO)Cc3ccccc3)O[C@]3(C(=O)N(Cc4ccc(N5CCOC5=O)cc4)c4ccccc43)[C@H]2C)cc1,0.953
14,CCCCC=C[C@@H](NC(=O)CCc1ccccc1)c1ccccc1,0.929
15,C=C(/C(=C/C[C@@H](OC(=O)c1ccncc1)c1ccccc1OCCO)c1cnc2ccccc2c1)C(C)C,-21.9 (active)
16,C=C(CCCC)/C(=C/C[C@@H](OC(=O)c1ccncc1)c1ccccc1OCCO)c1cc(C(=O)OC)ccc1OC,0.111
17,CC(C)N1C(=O)c2ccccc2[C@](C)(C(=O)O)[C@@H]1c1ccc(CO)cc1,0.595
18,COC(=O)[C@@]1(Cc2ccc(OC)cc2)[C@H]2c3cc(C(=O)N(C)C)n(Cc4cc(C)n(C)n4)c3C[C@H]2CN1C(=O)c1ccccc1,0.949
